Test results as given in PubChem BioAssay AID1159580 (chemical genetic matrix, 2015).
Out of some 5,500 compounds screened, about 2,000 (36%) were called active. Not shown: some 18% with an inconclusive outcome. Rule as the data show it: active = normalized growth mostly below about 0.91 (no sharp cut-off); inconclusive = no clear call, values can overlap the other calls; inactive = mostly above about 0.92. Some of the results follow.

Test: chemical genetic growth profiling, strain panel (AID 1159580);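 also: tested at 20 µM; growth read once vehicle control cultures reached saturation at 30 °C; 1 = growth at the plate median or of vehicle wells; lower values mean less growth of the strain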
Details: growth OD
[1] = S. cerevisiae deletion strains, locus YAR019C, strain CDC15, stronger effect = lower value
[2] = S. cerevisiae deletion strains, locus YBL105C, strain PKC1, stronger effect = lower value
[3] = S. cerevisiae deletion strains, locus YBR135W, strain CKS1, stronger effect = lower value
[4] = S. cerevisiae deletion strains, locus YBR136W, strain MEC1, stronger effect = lower value
[5] = S. cerevisiae deletion strains, locus YBR160W, strain CDC28, stronger effect = lower value
[6] = S. cerevisiae deletion strains, locus YDL017W, strain CDC7, stronger effect = lower value
[7] = S. cerevisiae deletion strains, locus YDL028C, strain MPS1, stronger effect = lower value
[8] = S. cerevisiae deletion strains, locus YDL101C, strain DUN1, stronger effect = lower value
[9] = S. cerevisiae deletion strains, locus YDL108W, strain KIN28, stronger effect = lower value
[10] = S. cerevisiae deletion strains, locus YDL132W, strain cdc53, stronger effect = lower value
[11] = S. cerevisiae deletion strains, locus YDL214C, strain PRR2, stronger effect = lower value
[12] = S. cerevisiae deletion strains, locus YDR052C, strain DBF4, stronger effect = lower value
[13] = S. cerevisiae deletion strains, locus YDR054C, strain cdc34, stronger effect = lower value
[14] = S. cerevisiae deletion strains, locus YDR226W, strain ADK1, stronger effect = lower value
[15] = S. cerevisiae deletion strains, locus YDR477W, strain SNF1, stronger effect = lower value
[16] = S. cerevisiae deletion strains, locus YER123W, strain YCK3, stronger effect = lower value
[17] = S. cerevisiae deletion strains, locus YER133W, strain GLC7, stronger effect = lower value
[18] = S. cerevisiae deletion strains, locus YFL009W, strain cdc4, stronger effect = lower value
[19] = S. cerevisiae deletion strains, locus YFL029C, strain CAK1, stronger effect = lower value
[20] = S. cerevisiae deletion strains, locus YFR003C, strain YPI1, stronger effect = lower value
[21] = S. cerevisiae deletion strains, locus YFR019W, strain FAB1, stronger effect = lower value
[22] = S. cerevisiae deletion strains, locus YFR028C, strain CDC14, stronger effect = lower value
[23] = S. cerevisiae deletion strains, locus YGR040W, strain KSS1, stronger effect = lower value
[24] = S. cerevisiae deletion strains, locus YGR052W, strain FMP48, stronger effect = lower value
[25] = S. cerevisiae deletion strains, locus YGR092W, strain DBF2, stronger effect = lower value
[26] = S. cerevisiae deletion strains, locus YHR030C, strain SLT2, stronger effect = lower value
[27] = S. cerevisiae deletion strains, locus YHR079C, strain IRE1, stronger effect = lower value
[28] = S. cerevisiae deletion strains, locus YHR082C, strain KSP1, stronger effect = lower value
[29] = S. cerevisiae deletion strains, locus YHR205W, strain SCH9, stronger effect = lower value
[30] = S. cerevisiae deletion strains, locus YIL147C, strain SLN1, stronger effect = lower value
[31] = S. cerevisiae deletion strains, locus YJL095W, strain BCK1, stronger effect = lower value
[32] = S. cerevisiae deletion strains, locus YJL128C, strain PBS2, stronger effect = lower value
[33] = S. cerevisiae deletion strains, locus YJL157C, strain FAR1, stronger effect = lower value
[34] = S. cerevisiae deletion strains, locus YJR016C, strain ILV3, stronger effect = lower value
[35] = S. cerevisiae deletion strains, locus YJR066W, strain TOR1 (second series), stronger effect = lower value
[36] = S. cerevisiae deletion strains, locus YJR066W, strain TOR1, stronger effect = lower value
[37] = S. cerevisiae deletion strains, locus YKL048C, strain ELM1, stronger effect = lower value
[38] = S. cerevisiae deletion strains, locus YKL067W, strain YNK1, stronger effect = lower value
[39] = S. cerevisiae deletion strains, locus YKL101W, strain HSL1, stronger effect = lower value
[40] = S. cerevisiae deletion strains, locus YKL193C, strain SDS22, stronger effect = lower value
[41] = S. cerevisiae deletion strains, locus YKL203C, strain TOR2, stronger effect = lower value
[42] = S. cerevisiae deletion strains, locus YLR113W, strain HOG1, stronger effect = lower value
[43] = S. cerevisiae deletion strains, locus YLR133W, strain CKI1, stronger effect = lower value
[44] = S. cerevisiae deletion strains, locus YLR403W, strain SFP1, stronger effect = lower value
[45] = S. cerevisiae deletion strains, locus YML070W, strain DAK1, stronger effect = lower value
[46] = S. cerevisiae deletion strains, locus YMR001C, strain CDC5, stronger effect = lower value
[47] = S. cerevisiae deletion strains, locus YMR205C, strain PFK2 (second series), stronger effect = lower value
[48] = S. cerevisiae deletion strains, locus YMR277W, strain FCP1, stronger effect = lower value
[49] = S. cerevisiae deletion strains, locus YNL006W, strain LST8, stronger effect = lower value
[50] = S. cerevisiae deletion strains, locus YNL020C, strain ARK1, stronger effect = lower value
[51] = S. cerevisiae deletion strains, locus YNL161W, strain CBK1, stronger effect = lower value
[52] = S. cerevisiae deletion strains, locus YNL183C, strain NPR1, stronger effect = lower value
[53] = S. cerevisiae deletion strains, locus YNL207W, strain RIO2, stronger effect = lower value
[54] = S. cerevisiae deletion strains, locus YNL222W, strain SSU72, stronger effect = lower value
[55] = S. cerevisiae deletion strains, locus YNL307C, strain MCK1 (second series), stronger effect = lower value
[56] = S. cerevisiae deletion strains, locus YOL078W, strain AVO1, stronger effect = lower value
[57] = S. cerevisiae deletion strains, locus YOL136C, strain PFK27, stronger effect = lower value
[58] = S. cerevisiae deletion strains, locus YOR061W, strain CKA2, stronger effect = lower value
[59] = S. cerevisiae deletion strains, locus YOR119C, strain RIO1, stronger effect = lower value
[60] = S. cerevisiae deletion strains, locus YOR231W, strain MKK1, stronger effect = lower value
[61] = S. cerevisiae deletion strains, locus YOR329C, strain SCD5, stronger effect = lower value
[62] = S. cerevisiae deletion strains, locus YPL031C, strain PHO85, stronger effect = lower value
[63] = S. cerevisiae deletion strains, locus YPL153C, strain RAD53, stronger effect = lower value
[64] = S. cerevisiae deletion strains, locus YPL204W, strain HRR25, stronger effect = lower value
[65] = S. cerevisiae deletion strains, locus YPL209C, strain IPL1, stronger effect = lower value
[66] = S. cerevisiae deletion strains, locus YPL256C, strain CLN2, stronger effect = lower value
[67] = S. cerevisiae deletion strains, locus YPR025C, strain CCL1, stronger effect = lower value
[68] = S. cerevisiae deletion strains, locus YPR106W, strain ISR1, stronger effect = lower value
[69] = S. cerevisiae deletion strains, locus YPR111W, strain DBF20, stronger effect = lower value
[70] = S. cerevisiae deletion strains, strain NNK1, stronger effect = lower value
[71] = S. cerevisiae deletion strains, strain TSCII, stronger effect = lower value

Measured: normalized growth

N#CC(C#N)=C(SCc1c(Cl)cccc1Cl)SCc1c(Cl)cccc1Cl
inactive: [1] 0.997 | [2] 0.981 | [3] 0.992 | [4] 0.988 | [5] 0.996 | [6] 0.989 | [7] 0.993 | [8] 0.988 | [9] 0.989 | [10] 0.984 | [11] 0.996 | [12] 0.99 | [13] 0.977 | [14] 0.981 | [15] 0.993 | [16] 0.999 | [17] 0.995 | [18] 0.981 | [19] 0.986 | [20] 0.99 | [21] 0.979 | [22] 0.993 | [23] 0.993 | [24] 1.03 | [25] 0.982 | [26] 0.925 | [27] 0.93 | [28] 1.11 | [29] 0.859 | [30] 0.992 | [31] 0.969 | [32] 0.993 | [33] 0.989 | [34] 0.991 | [35] 1 | [36] 1.09 | [37] 0.954 | [38] 0.995 | [39] 0.981 | [40] 0.987 | [41] 1.08 | [42] 0.95 | [43] 0.991 | [44] 0.937 | [45] 0.998 | [46] 0.985 | [47] 0.996 | [48] 0.994 | [49] 0.997 | [50] 0.987 | [51] 0.983 | [52] 1.1 | [53] 0.987 | [54] 0.987 | [55] 0.989 | [56] 0.993 | [57] 0.988 | [58] 0.995 | [59] 1.08 | [60] 1.01 | [61] 0.986 | [62] 0.989 | [63] 1.01 | [64] 1 | [65] 0.987 | [66] 0.946 | [67] 0.996 | [68] 0.998 | [69] 0.988 | [70] 0.996 | [71] 0.993

Nc1ccccc1SCc1c(Cl)cccc1Cl
inactive: [1] 0.949 | [2] 0.947 | [3] 0.957 | [4] 0.945 | [5] 0.953 | [6] 0.952 | [7] 0.947 | [8] 0.953 | [9] 0.954 | [10] 0.94 | [11] 0.889 | [12] 0.962 | [13] 0.943 | [14] 0.969 | [15] 0.859 | [16] 0.795 | [17] 0.821 | [18] 0.946 | [19] 0.949 | [20] 0.944 | [21] 0.841 | [22] 0.948 | [23] 0.853 | [24] 0.787 | [25] 0.775 | [27] 0.843 | [28] 0.835 | [29] 0.68 | [30] 0.952 | [31] 0.617 | [32] 0.914 | [33] 0.885 | [34] 0.956 | [35] 0.813 | [36] 0.767 | [37] 0.939 | [38] 0.87 | [39] 0.87 | [40] 0.952 | [41] 0.907 | [43] 0.91 | [44] 0.795 | [45] 0.831 | [46] 0.945 | [47] 0.885 | [48] 0.951 | [49] 0.959 | [50] 0.891 | [51] 0.955 | [52] 0.79 | [53] 0.948 | [54] 0.951 | [55] 0.825 | [56] 0.943 | [57] 0.853 | [58] 0.843 | [59] 0.905 | [60] 0.751 | [61] 0.95 | [62] 0.841 | [63] 0.85 | [64] 0.857 | [65] 0.949 | [66] 0.917 | [67] 0.95 | [68] 0.95 | [69] 0.935 | [70] 0.944 | [71] 0.952
active: [26] 0.695 | [42] 0.696

Clc1cccc(Cl)c1CSC1=NCCCN1C1CCCCC1
inactive: S. cerevisiae deletion strains, locus YAL013W, strain DEP1, stronger effect = lower value 0.999 | S. cerevisiae deletion strains, locus YBR229C, strain ROT2, stronger effect = lower value 1 | [8] 1 | S. cerevisiae deletion strains, locus YDR150W, strain NUM1, stronger effect = lower value 0.993 | S. cerevisiae deletion strains, locus YEL061C, strain CIN8, stronger effect = lower value 0.973 | S. cerevisiae deletion strains, locus YGR078C, strain PAC10, stronger effect = lower value 1 | S. cerevisiae deletion strains, locus YGR229C, strain SMI1, stronger effect = lower value 1 | [26] 0.967 | S. cerevisiae deletion strains, locus YHR087W, strain rtc3, stronger effect = lower value 1.01 | S. cerevisiae deletion strains, locus YJL187C, strain SWE1, stronger effect = lower value 1.01 | S. cerevisiae deletion strains, locus YJR043C, strain POL32, stronger effect = lower value 1 | S. cerevisiae deletion strains, locus YJR075W, strain HOC1, stronger effect = lower value 1.03 | S. cerevisiae deletion strains, locus YLR039C, strain RIC1, stronger effect = lower value 1 | S. cerevisiae deletion strains, locus YLR058C, strain SHM2 (second series), stronger effect = lower value 0.993 | S. cerevisiae deletion strains, locus YLR085C, strain ARP6, stronger effect = lower value 0.987 | S. cerevisiae deletion strains, locus YLR262C, strain YPT6, stronger effect = lower value 1.01 | S. cerevisiae deletion strains, locus YML094W, strain GIM5, stronger effect = lower value 0.988 | S. cerevisiae deletion strains, locus YMR219W, strain ESC1, stronger effect = lower value 0.994 | S. cerevisiae deletion strains, locus YMR263W, strain SAP30, stronger effect = lower value 1.01 | S. cerevisiae deletion strains, locus YNL153C, strain GIM3, stronger effect = lower value 0.985 | S. cerevisiae deletion strains, locus YNL298W, strain CLA4 (second series), stronger effect = lower value 0.998 | S. cerevisiae deletion strains, locus YNL322C, strain KRE1, stronger effect = lower value 1 | S. cerevisiae deletion strains, locus YNR030W, strain Alg12, stronger effect = lower value 0.975 | S. cerevisiae deletion strains, locus YOL006C, strain TOP1, stronger effect = lower value 0.986 | S. cerevisiae deletion strains, locus YPL055C, strain LGE1, stronger effect = lower value 1.05 | S. cerevisiae deletion strains, locus YPL241C, strain CIN2, stronger effect = lower value 0.992 | S. cerevisiae deletion strains, locus YPR135W, strain CTF4, stronger effect = lower value 1.09 | S. cerevisiae strains, strain wild type, stronger effect = lower value 1
